In PubChem BioAssay AID651820 (National Center for Advancing Translational Sciences (NCATS), 2012):
Where “and” joins values, the source holds several entries; their conditions need not be identical. Equal entries are not always repeated. About 12,000 (3.5%) of roughly 340,000 compounds were called active. Roughly 18% stayed inconclusive and do not appear here. Many of the other results were omitted from the sample, so actives are more common in it than they were. A number with no mark means an inactive call. The call rests on the fitted dose curve; in most records, active means well fitted inhibition curve with a large enough effect; inconclusive means small, poorly fitted or top-dose-only effect, or another doubt; inactive means no such curve, though single readings can be large or run the other way.

assay: qHTS Assay for Inhibitors of Hepatitis C Virus (HCV); settings: Huh7.5.1 HCVcc-Cre infection, luciferase reporter, 44 h; series mostly up to 41.8 µM; activity change, negative = inhibition: at the top concentration
How it was run: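 1,000 cells/well; 4 h culture; + compound; + HCVcc-Cre (~0.5 moi); 44 h; luciferase substrate, RT 15 min; read 15 sec.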
On the % scale 0 is the no-effect control and ±100 the full control effect; potency means the concentration at half of the fitted maximal effect.

SMILES | activity change, negative = inhibition | Potency
CC(=O)c1cc(CN2CCC(C(=O)Nc3cccc(-c4cscn4)c3)CC2)cs1 |  | 10 µM (active)
CC1(c2ccc(Cl)cc2Cl)NC(=O)N(CC(=O)Nc2cccnc2Cl)C1=O (configuration not stated) | 0.453% | 
COc1cc(/C=C/C(=O)OCC(=O)N2CCOCC2)ccc1OCC#N | 3.73% | 
O=C(O)CCc1cccnc1 |  | 0.891 µM (active)
COc1ccc(S(=O)(=O)N2CCCCC2)cc1NC(=O)C1CC(=O)N(c2ccc3c(c2)OCCO3)C1 (configuration not stated) | -11.2% | 
O=C(Cc1ccc(Br)cc1)NCCc1ccccc1 | 4.78% | 
Cc1ccc(NS(=O)(=O)c2ccc(-c3coc(C)n3)cc2)c(C)c1 |  | 11.2 µM (active)
O=C(N/N=C/c1ccc(O)c2ccccc12)c1cccnc1 | 0.147% | 
Cn1nccc1NC(=O)Nc1ccc(OC(F)(F)F)cc1 | 4.83% | 
O=C(Nc1cccc(-c2cscn2)c1)C1CCN(Cc2ccsc2)CC1 | 5.5% | 
CCOc1ccc(S(=O)(=O)Nc2cccc(C(=O)NCC3(N4CCCCC4)CCCCC3)c2)cc1 |  | 12.6 µM (active)
COc1cc(/C=C/CNC[C@H]2O[C@@H](n3cnc(C(N)=O)n3)[C@H](O)[C@@H]2O)ccc1O | 9.64% | 
O=C(Nc1ccc2nc3n(c(=O)c2c1)CCCCC3)c1ccccc1Cl | -29.4% | 
O=C1c2ccccc2S(=O)(=O)N1CC(O)Cn1c2ccccc2c2ccccc21 (configuration not stated) | 12.3% | 
Cc1c(C)n2c(SCC(=O)N3CCCC3)nnc2[nH]c1=O | 12.3% | 
Cc1cccc(C)c1OC(=O)CSc1nnc(-c2ccccc2)o1 | -4.66% | 
O=C(NCCS(=O)(=O)NCc1ccc(Cl)cc1)c1ccccc1 | 6.73% [at 8.37 µM] | 
COc1ccc(OCC(O)CNCCNc2nccc(C(F)(F)F)n2)cc1 (configuration not stated) | 28.7% | 
N#CC1=C(N)Oc2cc(N)ccc2C1c1ccccc1 (configuration not stated) | -25.3% | 
CCC(=O)c1cc(F)ccc1OCC(=O)Nc1ccc2c(c1)OCCO2 | -10.2% | 
O=S(=O)([N-]c1nc2ccccc2nc1-[n+]1ccc(Cc2ccccc2)cc1)c1ccc(Br)s1 |  | 3.55 µM (active)
OC(CN=c1sc2ccccc2n1CC(O)COc1ccccc1)COc1ccccc1 (configuration not stated) |  | 11.2 µM (active)
CN(c1ccccc1)S(=O)(=O)c1cc(C(=O)N2CCN(c3ncccn3)CC2)ccc1Cl | -24.9% | 
Cc1n[nH]c(=O)c2c(NC(=O)COC(=O)c3ncc(Cl)c(Cl)c3Cl)oc(C)c12 | 10.5% | 
Cc1nc(Cl)cc(N/N=C/c2ccccc2)n1 | -18.1% | 
COc1ccc(S(=O)(=O)N2CCCC2CNC(=O)C(=O)NC2CC2)cc1 (configuration not stated) | 21.9% | 

SMILES | activity change, negative = inhibition | Potency
CN(C)CCNC(=O)Cc1ccc([N+](=O)[O-])cc1 | 5.72% | 
COc1ccccc1CNS(=O)(=O)c1cc2c3c(c1)CCC(=O)N3CCC2 | -27.5% | 
COc1ccc(-n2nc(C(=O)NCC(=O)N3CCN(c4ccccc4OC)CC3)c3ccccc3c2=O)c(OC)c1 | -14% | 
C#CCOCCOCCOCCNc1nc(N2CCN(C(=O)CCCCCCCCCCNC(=O)[C@H](CCCCN)n3cc(C)nn3)CC2)nc(N2CCN(C(=O)CCCCCCCCCCNC(=O)[C@H](CO)n3cc(CCCSC)nn3)CC2)n1 | 12.2% | 
O=C(CNC(=O)c1cc(S(=O)(=O)N2CCOCC2)ccc1N1CCCC1)Nc1ccc(F)c(F)c1 | 5.03% | 
O=C(CNCc1cccs1)Nc1cc(S(=O)(=O)N2CCCC2)ccc1Cl |  | 10 µM (active)
COc1ccccc1/C=N\Nc1cc(C)nc(-n2nc(C)cc2C)n1 |  | 3.16 µM (active)
Cc1ccccc1NC(=O)Cc1nc(COC(=O)c2cccnc2Cl)cs1 | -13.6% | 
Cc1cccc(NC(=O)Nc2nnc(-c3ccccc3)o2)c1 | -2.53% | 
CCOC(=O)CNC(=O)N1c2ccccc2Sc2ccccc21 | -3% | 
CCOc1ccc(C(CC(=O)O)NC(=O)Cc2ccccc2)cc1OC (configuration not stated) | 20% | 
CCc1nc2ccccc2c(C(=O)NCc2ccc(OC)cc2)c1C | -0.211% | 
Brc1ccc(CN2CC[C@H]3C=CCc4cccc(c43)C2)cc1 | -12.9% | 
CCOc1cc(N2CCOCC2)c(OCC)cc1NC(=O)C1=NN(c2cccc(C)c2)C(=O)CC1 | -28.7% | 
Cc1cccc(NC(=O)c2cccc(C(F)(F)F)c2)c1 | -13% | 
COc1ccccc1OCc1ccc(C(=O)NC(C)c2ccccc2)o1 (configuration not stated) |  | 7.08 µM (active)
CN(C)CCn1c2c(c(SCC(=O)Nc3ccccc3C(F)(F)F)nc1=O)CCCC2 | 8.07% | 
O=C(CCc1nc2sc3c(c2c(=O)[nH]1)CCCC3)NCC(=O)Nc1ccccc1Br | 16.5% | 
COc1cccc(CSc2nc3nc(C)cc(C)n3n2)c1 | -14.8% | 
O=C1CCC/C=C\C[C@@H](CC(=O)N(CCO)Cc2ccccc2)C(=O)NCCO1 | -0.947% | 
Cc1nc2sc3c(c2c(=O)n1NC(=O)CCl)CCCC3 | -8.31% | 
CCOC(=O)c1ccccc1NC(=O)COC(=O)C(Cc1c[nH]c2ccccc12)NC(C)=O (configuration not stated) | 17% | 
CC(=O)c1cccc(CN2CCC(CO)(Cc3ccccc3)CC2)c1 | -1.38% | 
CCNC(=O)N1c2ccccc2Sc2ccccc21 | -20.7% | 
CCOC(=O)C(=O)Nc1nc(-c2ccccc2)c(CC)s1 | -1.32% | 
CS(=O)(=O)c1ccc(C(=O)NNC(=O)c2cccs2)cc1 | 16.1% | 

SMILES | activity change, negative = inhibition | Potency
CN(Cc1ccccn1)Cc1nc(-c2ccc(Cl)cc2)no1 | -23.6% | 
O=C(COC(=O)Cc1c[nH]c2ccccc12)NCCc1ccccc1 | 3.54% | 
CCOc1cc2[nH]c(=S)n(Cc3ccc(C(=O)NCCOC)cc3)c(=O)c2cc1OCC | -16.6% | 
CN(C(=O)c1cccc(NC(=O)Cc2ccc([N+](=O)[O-])cc2)c1)C1CCC1 |  | 3.16 µM (active)
Cc1cc(C(=O)Nc2ccc(C)c(S(=O)(=O)N3CCOCC3)c2)c2ccccc2n1 |  | 11.2 µM (active)
COc1ccccc1N1CCN(C(=O)c2ccc(S(=O)(=O)N3CCCCC3)cc2)CC1 | 0.986% | 
Cc1ccc(S(=O)(=O)Nc2ccc(F)c(S(=O)(=O)N3CCOCC3)c2)cc1 | 12.7% | 
CC1CCCN(C(=O)Cn2c(=O)oc3cc(S(=O)(=O)N4CCCCC4C)ccc32)C1 (configuration not stated) | -7.12% | 
COc1ccc(NS(=O)(=O)c2ccc(C(=O)Nc3c(C)n(C)n(-c4ccccc4)c3=O)cc2)cc1 | 23.2% | 
Nn1c(SCC(=O)Nc2nccs2)nnc1-c1ccco1 | -1.79% | 
O=C(NCC1(N2CCCCC2)CCCCC1)c1cccc(S(=O)(=O)Nc2ccccc2Cl)c1 | 15.5% | 
Cc1cccc(N2CCN(C(=O)c3cnn4c(C(F)F)cc(-c5ccccc5)nc34)CC2)c1C | 18.3% | 
O=C(COC(=O)c1ccccc1Cl)NC1CCCCCCC1 | 6.04% | 
O=C1C=C(c2cccc(Cl)c2O)C[C@@H](c2ccc(F)cc2)C1 | -2.53% | 
CCOc1ccc(C(=O)Nc2ccc(S(=O)(=O)Nc3cc(C)on3)cc2)cc1 |  | 1.12 µM (active)
O=C(CSc1nnc(Nc2ccccc2F)s1)NC1CCCC1 | -7.98% | 
Cc1ccc(OCc2cc(C(=O)N(C)CCc3ccccc3)no2)cc1C | -9.29% | 
O=C(Nc1cc2c3c(c1)CC(=O)N3CCC2)c1ccccc1F | -15% | 
CC1CCCCC12NC(=O)N(CC(=O)Nc1ccc(S(=O)(=O)Nc3ncccn3)cc1)C2=O (configuration not stated) | 26.4% | 
CCCOc1ccccc1C1CC(=O)Nc2cc3c(cc21)OCO3 (configuration not stated) |  | 2.24 µM (active) and 3.55 µM (active)
CCc1ccc(-n2c(SCc3cc(=O)n4cc(Br)ccc4n3)nc3[nH]ncc3c2=O)cc1 |  | 10 µM (active)
COc1ccccc1Cn1c(=S)[nH]c2cc(C(=O)N3CCN(C)CC3)ccc2c1=O | 4.3% | 
Nc1nnc(SCC(=O)NCC(=O)Nc2ccc(F)c(F)c2F)s1 | -23.5% | 
CCOC(=O)C[C@H]1c2ccc(C(F)(F)F)cc2S(=O)(=O)N1c1ccccc1 | -10.1% | 
CCCOC(=O)c1[nH]c2c(c1C)C(=O)CC(c1cc(OC)c(OC)c(OC)c1)C2 (configuration not stated) |  | 4.47 µM (active)
CC(C)c1cc(N=O)cc(C(C)C)c1O | 15% | 

SMILES | activity change, negative = inhibition | Potency
CC/C(=C\c1ccc(Cl)cc1)c1ccncc1 | 7.6% | 
CCN(C(=O)COC(=O)c1sccc1C)c1c(N)n(Cc2ccccc2)c(=O)[nH]c1=O | -7.3% | 
O=C(CN1C(=O)c2ccc([N+](=O)[O-])cc2C1=O)Nc1nnc(C2CC2)s1 | 33.3% | 
CN(CC(=O)Nc1cccc(F)c1)C(=O)C1CSC2(C)CCC(=O)N12 (configuration not stated) | 6.19% | 
Cc1csc(NC(=O)C2=COCCO2)n1 | -13.4% | 
O=C(NCc1ccccc1Cl)C1CCN(S(=O)(=O)N2CCOCC2)CC1 | -1.58% | 
CC(CCN1CCN=C1N(C)C)c1ccccc1 (configuration not stated) | -8.02% | 
CC(C)(C)c1nc(NCC2CCCO2)c2nnn(Cc3ccccc3)c2n1 (configuration not stated) | -19.2% | 
CCOc1ccc(NC(=O)COC(=O)C2CCC(=O)N2)c([N+](=O)[O-])c1 (configuration not stated) | 21.4% | 
C#CCOCCOCCOCCNc1nc(N2CCN(C(=O)Cn3cc(CCO)nn3)CC2)nc(N2CCN(C(=O)[C@H](CCCCN)n3cc(CCCC)nn3)CC2)n1 | -0.907% [at 8.37 µM] | 
C#CCOCCOCCOCCNc1nc(N2CCOCC2)nc(N2CCN(C(=O)[C@H](Cc3ccc(O)cc3)n3cc(CCO)nn3)CC2)n1 | 17.4% | 
Cc1ccc(-c2csc(NC(=O)c3cnccn3)n2)cc1C | 15.7% | 
CCOC(=O)[C@H]1[C@H]2COc3ccc(Br)cc3[C@@H]2N2C(=O)CN(C)C(=O)[C@@]12C | 47.2% | 
O=C(NC(Nc1nc2ccc([N+](=O)[O-])cc2s1)(C(F)(F)F)C(F)(F)F)c1ccccc1 |  | 0.562 µM (active)
COCC(=O)N1CCc2ccc(NC(=O)c3ccccc3Cl)cc2C1 | -11.9% | 
COCCCn1c(SCc2cccc(OC)c2)nc2cc(OC)c(OC)cc2c1=N |  | 7.08 µM (active)
Cc1cc([N+](=O)[O-])ccc1NS(=O)(=O)c1ccccc1 | -10.6% | 
O=C1OC(/C=C/c2ccccc2)=NC/1=C/c1ccco1 | 2.84% | 
COC(=O)c1ccc(C(=O)OC)c(NC(=S)N2CCN(c3cc(Cl)ccc3C)CC2)c1 | 13.7% | 
CCOC(=O)c1ccc(NC(=O)Cn2cnc3cc(C)c(C)cc32)cc1 |  | 3.55 µM (active)
c1ccc2c(NCC3CCCO3)nc(-c3ccncc3)nc2c1 (configuration not stated) |  | 10 µM (active)
CN1CCN(C2Cc3ccc(Cl)cc3Sc3ccc(F)cc32)CC1 (configuration not stated) |  | 31.6 µM (active)
COCC(=O)N(C)[C@H]1C[C@H]2c3cc(Oc4ccccc4C)ccc3CCN2C(=O)[C@H]1[C@H](C)O | 1.89% | 
Cc1ccc(OCC(=O)Nc2ccc(N3CCN(C(=O)c4ccco4)CC3)cc2)c(C)c1 |  | 7.08 µM (active)
